In all, about 2,100 compounds went through this assay and about 760 (36%) were called active. The list is a sample of the results. Values without a mark were called inactive.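 How the source made its calls: active means thallium-flux fluorescence traces judged by eye to show enhanced or reduced glutamate response, manual score 1 or -1, so both directions (some results past the limit were not filed as active); inactive means the rest, including fluorescent or raised-baseline compounds.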

The experiment is described as follows: thallium influx changes without GIRK channels – cell-based, HEK-293 rmGlu8, no GIRK, thallium flux, counter-screen for GIRK activator project, confirmation (AID 623868).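 Further: extra codes mark interference with 3 for fluorescent and 4 for baseline rise.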 As to conditions: thallium flux fluorescence, at 10 µM, actives lie on both sides, codes: 1 enhancer, -1 blocker, 0 none, thallium stimulus containing EC20 glutamate. For orientation: A counterscreen serves to expose hits that act by an unwanted route or on another target.
As to `CCCn1c(=N)n(CC(O)COc2cccc(C)c2)c2ccccc21` (stereo unspecified), the manual score is 0.

As for `O=c1c2cc(Cl)ccc2[nH]c(=S)n1Cc1cccs1`, the manual score is 1 (active).

In the case of `CCOc1ccccc1C1CC(=O)NC(SCC)=C1C#N` (stereo unspecified), the manual score is 0.

With `O=C(CSc1cccc2cccc(Cl)c12)NCc1cccs1`, the manual score was 0.

With `Cc1ccc(C(=O)NC(=S)Nc2ccccc2C(F)(F)F)cc1C`, the manual score was 1 (active).

Turning to `O=C(CSc1nc2ccccc2c(=O)n1CC1CCCO1)N1CCN(c2ccccc2)CC1` (stereo unspecified), the manual score was 0.

On to `CCCn1c(=N)c(C(=O)NCc2ccc3c(c2)OCO3)cc2c(=O)n3cccc(C)c3nc21`, for which the manual score was 0.

In the case of `CN(C(=O)CSC1=Nc2ccccc2C2=NC(c3ccccc3)C(=O)N12)C1CCCCC1` (stereo unspecified), the manual score is -1 (active).

On to `S=c1[nH]cnc2scc(-c3ccccc3)c12`, for which the manual score is 1 (active).

Turning to `O=[n+]1c2c(n([O-])c3cc(F)c(N4CCCC4)cc31)CCC2`, the manual score was 3.

For the compound `O=C1Nc2cc(S(=O)(=O)N3CCCC3)ccc2N2CCCC12` (stereo unspecified), the manual score was 0.

Consider `CCCCOC(=O)Nc1ccc(C(=O)OCCC)cc1`, for which the manual score is 0.

`C=CCn1c(=S)[nH]c2ccccc2c1=O`: the manual score is 1 (active).

Regarding `O=C(NNC(=S)Nc1ccccc1)c1cccc(Br)c1`, the manual score is 1 (active).

`CCC(C)(C)n1nnnc1C(c1ccccn1)N1CCCCC1` (stereo unspecified): the manual score is 0.

Turning to `CC/C(=N\NC(=S)Nc1cc(C)ccc1C)c1ccc(OC(F)F)cc1`, the manual score is 0.

Consider `Clc1ccccc1-c1nnc2sc(-c3ccc4c(c3)OCO4)nn12`, for which the manual score is 0.

In the case of `O=C(NC(=S)Nc1ccc(N2CCCCC2)c(Cl)c1)c1cccs1`, the manual score was 1 (active).

Take `Cc1ccc(NC(=S)c2nc3ccccc3[nH]2)cc1`: the manual score was 1 (active).

With `O=C(N/N=C/c1ccc(Sc2ccccn2)o1)c1cc2ccccc2cc1O`, the manual score was 1 (active).

For the compound `COc1cccc(N(CC(=O)Nc2cccc(C(C)=O)c2)S(C)(=O)=O)c1`, the manual score is 0.

In the case of `CC(C)c1nc(=S)n(-c2ccccc2)[nH]1`, the manual score was 1 (active).

In the case of `COc1ccccc1NC(=O)COc1ccc(Br)cc1CO`, the manual score is 0.

For the compound `Cc1cc(=S)[nH]c2c(C)cccc12`, the manual score is 1 (active).

Consider `O=C(c1ccco1)N1CCN(c2ncnc3scc(-c4cccs4)c23)CC1`, for which the manual score was 0.

Turning to `CCCn1c(=O)c2ccccc2n2c(SCc3nc4ccccc4s3)nnc12`, the manual score was -1 (active).

In the case of `CC(C)C1Cc2c(sc3c2c(=O)n(Cc2ccccc2)c2nncn32)CO1` (stereo unspecified), the manual score is -0.5.

Turning to `Cn1c(SCC(=O)c2cc3ccccc3o2)nnc1-c1ccccc1`, the manual score is 0.

For `C#CCSc1nnc(-c2cccc3ccccc23)o1`, the manual score was 0.

As for `CC(Oc1ccc(Cl)cc1Cl)C(=O)NC(=S)N1CCc2ccccc21` (stereo unspecified), the manual score is 1 (active).

As for `Clc1cccc(CSc2nc3ccncc3[nH]2)c1`, the manual score is 0.

Turning to `O=C(NNC(=S)Nc1cccc2ccccc12)c1cccc(Br)c1`, the manual score was 1 (active).

Regarding `FC(F)(F)c1cccc(NC(=S)NC2CCCC2)c1`, the manual score is 0.

As for `CCCCN(CCCC)C(=S)N/N=C/c1c(C)[nH]n(-c2ccccc2)c1=O`, the manual score is 1 (active).

With `CCN(CC)CCCN1C(=O)c2oc3ccccc3c(=O)c2C1c1cccs1` (stereo unspecified), the manual score is 1 (active).

For `O=C(COc1ccc(Cl)cc1Cl)Nc1ccccn1`, the manual score is 0.

For `COc1ccc(Nc2nc(C)cc(C)c2C#N)cc1OC`, the manual score was 0.

With `O=C(NC(=S)N1CCCc2ccccc21)c1ccc([N+](=O)[O-])cc1`, the manual score was 1 (active).

For `O=C1c2ccccc2NC(c2ccc(-c3ccc(Br)cc3)o2)N1O` (stereo unspecified), the manual score is 1 (active).

For `O=C(NC(=S)N1CCN(Cc2ccc3c(c2)OCO3)CC1)c1cccc(Br)c1`, the manual score was 1 (active).

On to `CCN(C(=O)c1cc(Cl)ccc1OC)C1CCCCC1`, for which the manual score is 0.

As to `O=C(NC(=S)N1CCCCC1)c1cccs1`, the manual score is 1 (active).

Turning to `S=C(Nc1ccc(Cl)cc1)c1nc2ccccc2[nH]1`, the manual score is 1 (active).

For `COC(=O)c1ccc(CSc2nnc(Nc3ccccc3OC)s2)o1`, the manual score was 0.

On to `Cc1cccc(C(=O)N2CCC(Cc3ccccc3)CC2)c1[N+](=O)[O-]`, for which the manual score is 0.

On to `O=C(Nc1nnc(SCc2ccc(F)cc2)s1)C1CC(=O)N(c2ccc3c(c2)OCCO3)C1` (stereo unspecified), for which the manual score is 0.

`CCCC(c1c(C)n(C)n(-c2ccccc2)c1=O)c1c(C)n(C)n(-c2ccccc2)c1=O`: the manual score was 0.

`CCOc1ccc(NC(=O)CCC(=O)c2ccc(-c3ccccc3)cc2)cc1`: the manual score is 0.

As for `O=C(NC(=S)Nc1ccc2oc(-c3cccnc3)nc2c1)c1cccc(Cl)c1`, the manual score was 0.

As for `O=C(Nc1nnc(-c2cccs2)o1)c1cccc(C(F)(F)F)c1`, the manual score is 1 (active).

As to `COc1ccc(OC)c(Nc2cc(-c3ccccc3)nc(N)n2)c1`, the manual score is 0.

On to `CCCCCn1nc(-c2ccccc2)c2nc3ccccc3nc21`, for which the manual score is 3.

Regarding `CCOC(=O)N1CCN(c2ccc3nnnn3n2)CC1`, the manual score is 0.

On to `CCCN(CCC)C(=O)CSc1nc2ccccc2c(=O)n1C1CCCC1`, for which the manual score was -1 (active).

Take `O=C(c1cnn2c(C(F)(F)F)cc(-c3cccs3)nc12)N1CCN(Cc2ccccc2)CC1`: the manual score was 0.

Take `CCOC(=O)c1ccc(NC(=S)NC(=O)COc2ccccc2)cc1`: the manual score is 0.

As to `CCc1c(C)c(C#N)c2nc3ccccc3n2c1NCc1ccco1`, the manual score was -1 (active).

For `O=S(=O)(Nc1ccc(S(=O)(=O)Nc2cccc3ccccc23)cc1)c1ccccc1`, the manual score was 0.

Turning to `Cc1cccc(NC(=S)N2CCC(C(=O)c3ccc(F)cc3)CC2)c1C`, the manual score is 0.

In the case of `CCCN1CCC(NC(=O)Nc2ccc(F)cc2F)CC1`, the manual score is 0.

In the case of `CCCn1c(=O)c2ccccc2n2c(SCCOc3ccccc3F)nnc12`, the manual score is -0.5.

Take `CCC(=O)c1ccc(N2CCN(C(=O)c3cc([N+](=O)[O-])ccc3N3CCN(C)CC3)CC2)c(F)c1`: the manual score was 0.

On to `CCCCCCn1cnc2c(c1=O)c1nc3ccccc3nc1n2/N=C/c1ccco1`, for which the manual score was 0.

Turning to `CC(C)n1c(CCC(=O)O)ccc1-c1ccccc1`, the manual score was 0.

For the compound `CC1CCN(c2ccccc2NC(=S)NC(=O)c2ccco2)CC1`, the manual score is 1 (active).

Turning to `CC(C)CCOP(=O)(c1ccc(N(C)C)cc1)C(O)c1ccccn1` (stereo unspecified), the manual score was 0.

Consider `CCCN1C(=O)/C(=C/c2ccc(C)s2)NC1=S`, for which the manual score was 1 (active).

With `Cc1cc(C)c(NC(=O)/C(=C/c2ccco2)c2ccccc2)c(C)c1`, the manual score is 0.

Consider `CCOc1ccc(N2C(=O)/C(=C/c3cc(OC)c(OC)c(OC)c3)N(CC(=O)OC)C2=S)cc1`, for which the manual score was 0.

As for `CCSc1nc(-c2ccccc2)c(C#N)c(=O)[nH]1`, the manual score was -1 (active).

With `CC(C)Cn1c2c(c(O)c(C(=O)Nc3ncccc3O)c1=O)CCCC2`, the manual score was -1 (active).

Source of the values: PubChem BioAssay AID623868 (Vanderbilt High Throughput Screening Facility, 2012).
